Experimental data: PubChem BioAssay (NCI)
This is part of a sample that, as a whole, favours compounds with a hit. Of some 79,000 tested, about 15% had one in any assay. Activity calls are given as the source filed them. Cut-off read from the data, not from the text of the source: active = growth inhibition above about 70%; inactive = the rest.

Assays:
[1] = NCI Yeast Anticancer Drug Screen. Data for the rad50 strain (AID 155);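 note: 0% = growth of vehicle-only cultures of the same strain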; conditions: S. cerevisiae rad50 strain growth inhibition, hits give high values
Method in brief: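 Compounds were tested on a yeast strain with an engineered DNA damage repair alteration; the reported value is growth inhibition normalised to vehicle treatment.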

[2] = NCI Yeast Anticancer Drug Screen. Data for the mec2-1 strain (AID 157); conditions: S. cerevisiae mec2-1 strain, hits give high values
Method in brief: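 Using mec2-1 yeast: add compound, measure growth, express inhibition versus vehicle-treated cultures.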

[3] = NCI Yeast Anticancer Drug Screen. Data for the sgs1 mgt1 strain (AID 161);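 note: 0% = growth of cultures given vehicle only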; conditions: S. cerevisiae sgs1 mgt1 strain, hits give high values
Method in brief: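 Growth of a repair-deficient yeast mutant was monitored after compound treatment and expressed as inhibition relative to vehicle-treated cultures.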

[4] = NCI Yeast Anticancer Drug Screen. Data for the cln2 rad14 strain (AID 165);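 note: 0% = growth equal to vehicle treated cultures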; conditions: S. cerevisiae cln2 rad14 strain, hits give high values
Method in brief: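 Yeast strain cln2 rad14, bearing defects in cell cycle control and DNA repair, serves as the test system; values reflect growth inhibition compared with vehicle.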

[5] = NCI Yeast Anticancer Drug Screen. Data for the bub3 strain (AID 167); conditions: S. cerevisiae bub3 mutant strain, hits give high values
Method in brief: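 Growth of a checkpoint-deficient yeast mutant is measured after compound exposure. Values represent inhibition relative to vehicle.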

[6] = NCI Yeast Anticancer Drug Screen. Data for the mlh1 rad18 strain (AID 175); conditions: S. cerevisiae mlh1 rad18 strain growth inhibition, hits give high values
Method in brief: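 Steps: expose repair-defective yeast to compound; measure growth; express inhibition against vehicle-treated controls.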

[7] = at 5.0 µM (retest, dose inferred, filed as 0.5)
[8] = at 50.0 µM (retest, dose inferred, filed as 5.0)

Measured: growth inhibition

O=C1C=CC(=O)c2c1oc1ccccc21
inactive: [1]; [7] 14% | [1]; at 50.0 µM 60.7% | [2]; [7] 6% | [2]; at 50.0 µM 19% | [3]; [7] 13% | [3]; at 50.0 µM 16.2% | [4]; [7] 13% | [4]; at 50.0 µM 48.5% | [5]; [7] 30% | [5]; at 50.0 µM 36% | [6]; [7] 23% | [6]; at 50.0 µM 57.8%
active: [1]; [8] 98% | [2]; [8] 99% | [3]; [8] 99% | [4]; [8] 79% | [5]; [8] 98% | [6]; [8] 98%

c1cc[c]([Sn]([S]c2cccc3cccnc23)([S]c2cccc3cccnc23)[c]2ccccc2)cc1
active: [1]; [7] 98% | [1]; [8] 99% | [1]; at 50.0 µM 96.8% | [2]; [7] 99% | [2]; [8] 100% | [2]; at 50.0 µM 98% | [3]; [7] 98% | [3]; [8] 99% | [3]; at 50.0 µM 98% | [4]; [7] 98% | [4]; [8] 98% | [4]; at 50.0 µM 95.5% | [5]; [7] 98% | [5]; [8] 99% | [5]; at 50.0 µM 95.9% | [6]; [7] 98% | [6]; [8] 99% | [6]; at 50.0 µM 97.6%

C[N+](C)=c1ccc2nc3c(cc(NCCCNc4cc5oc6cc(=[N+](C)C)ccc-6nc5c5ccccc45)c4ccccc43)oc-2c1
inactive: [1]; [7] -28% | [2]; [7] -7% | [2]; at 50.0 µM 51% | [3]; [7] -15% | [3]; at 50.0 µM 67.5% | [4]; [7] -29% | [4]; [8] 53% | [4]; at 50.0 µM 39.5% | [5]; [7] -18% | [5]; at 50.0 µM 64% | [6]; [7] -15% | [6]; at 50.0 µM 65.1%
active: [1]; [8] 79% | [1]; at 50.0 µM 75.8% | [2]; [8] 80% | [3]; [8] 70% | [5]; [8] 72% | [6]; [8] 74%

O.O.O=C(O)C(O)C(O)C(OC1OC(CO)C(O)C(O)C1O)C(O)CO.O=C(O)C(O)C(O)C(OC1OC(CO)C(O)C(O)C1O)C(O)CO.[NH-]C1CCCCC1[NH-].[Pt+2] (stereo not given)
active: [1]; at 50.0 µM 95.1% | [2]; at 50.0 µM 99.6% | [3]; at 50.0 µM 99.7% | [4]; at 50.0 µM 73.2% | [5]; at 50.0 µM 99.4% | [6]; at 50.0 µM 99.2%
inactive: [1]; [7] -6% | [1]; [8] 39% | [2]; [7] -6% | [2]; [8] 21% | [3]; [7] 0% | [3]; [8] 50% | [4]; [7] 2% | [4]; [8] 12% | [5]; [7] -2% | [5]; [8] -2% | [6]; [7] -6% | [6]; [8] 32%

O=C(O)Cc1nc2ccccc2[nH]1
inactive: [1]; [7] 1% | [1]; at 50.0 µM 25.9% | [2]; [7] 9% | [2]; at 50.0 µM 51.2% | [3]; [7] 14% | [3]; at 50.0 µM 2.85% | [4]; [7] 0% | [4]; [8] 34% | [4]; at 50.0 µM 14.8% | [5]; [7] 1% | [5]; at 50.0 µM -3.2% | [6]; [7] 2% | [6]; at 50.0 µM 3.05%
active: [1]; [8] 95% | [2]; [8] 70% | [3]; [8] 99% | [5]; [8] 98% | [6]; [8] 99%

CC(=O)OC1C(C)OC(OC(=O)C2CCC3C(C2)OC2(CC(OC(=O)/C=C/c4ccccc4)C(C)CO2)C32CO2)C(OC2OC(C)C(O)C(OC(C)=O)C2O)C1O (stereo not given)
inactive: [1]; [7] 34% | [2]; [7] 36% | [3]; [7] 30% | [4]; [7] 45% | [5]; [7] 31% | [6]; [7] 31%
active: [1]; [8] 97% | [1]; at 50.0 µM 87.9% | [2]; [8] 99% | [2]; at 50.0 µM 92% | [3]; [8] 99% | [3]; at 50.0 µM 91.5% | [4]; [8] 96% | [4]; at 50.0 µM 88.1% | [5]; [8] 99% | [5]; at 50.0 µM 90.2% | [6]; [8] 97% | [6]; at 50.0 µM 85.2%

C=C(c1ccccc1)[N+](=O)[O-]
active: [1]; [7] 94% | [1]; [8] 99% | [1]; at 50.0 µM 99.2% | [2]; [8] 99% | [2]; at 50.0 µM 99.4% | [3]; [8] 99% | [3]; at 50.0 µM 99.6% | [4]; [8] 99% | [4]; at 50.0 µM 99.1% | [5]; [8] 99% | [5]; at 50.0 µM 99.3% | [6]; [8] 100% | [6]; at 50.0 µM 99.2%
inactive: [2]; [7] 63% | [3]; [7] 59% | [4]; [7] 37% | [5]; [7] 67% | [6]; [7] 67%

O=[N+]([O-])c1ccc(Cl)cc1C=NC12CC3CC(CC(C3)C1)C2
active: [1]; at 50.0 µM 80.8%
inactive: [1]; [7] 15% | [1]; [8] 16% | [2]; [7] 12% | [2]; [8] 13% | [2]; at 50.0 µM 69% | [3]; [7] 16% | [3]; [8] 23% | [3]; at 50.0 µM 22.4% | [4]; [7] 3% | [4]; [8] 14% | [4]; at 50.0 µM 8.55% | [5]; [7] 4% | [5]; [8] 9% | [5]; at 50.0 µM 4.2% | [6]; [7] 13% | [6]; [8] 15% | [6]; at 50.0 µM 54.6%

COC1(CO)C(=O)N(C)CC(=O)N1C (stereo not given)
active: [1]; [8] 99% | [1]; at 50.0 µM 99.3% | [2]; [8] 99% | [2]; at 50.0 µM 99.7% | [3]; [8] 99% | [3]; at 50.0 µM 99.3% | [4]; at 50.0 µM 99.7% | [5]; [8] 99% | [5]; at 50.0 µM 99.5% | [6]; [8] 99% | [6]; at 50.0 µM 99.3%
inactive: [1]; [7] 1% | [2]; [7] 10% | [3]; [7] 5% | [4]; [7] -7% | [4]; [8] 20% | [5]; [7] 0% | [6]; [7] 1%

O=C1c2ccccc2C(=O)c2sc(Nc3cccc(Cl)c3)nc21
inactive: [4]; [7] 54%
active: [1]; [7] 93% | [1]; [8] 98% | [1]; at 50.0 µM 89.6% | [2]; [7] 93% | [2]; [8] 99% | [2]; at 50.0 µM 92.2% | [3]; [7] 92% | [3]; [8] 99% | [3]; at 50.0 µM 93% | [4]; [8] 98% | [4]; at 50.0 µM 89.9% | [5]; [7] 98% | [5]; [8] 97% | [5]; at 50.0 µM 90.6% | [6]; [7] 92% | [6]; [8] 98% | [6]; at 50.0 µM 90.5%
